This is an account of results in PubChem BioAssay AID651582 (Sanford-Burnham Center for Chemical Genomics, 2012).

Out of some 230,000 compounds screened, about 1,500 (0.65%) were called active. This is one part of a sample in which actives are shown more often than they occur.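 Rule for the calls: active = pattern-corrected inhibition of lipid staining of at least 50% with the nuclear-stain viability signal not falling by more than 50%; inactive = the rest, inconclusive results apart.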

The nature of the test: inhibitors of triacylglycerol accumulation, primary screen, cell-based, uHTS, fluorescence, H9c2 (AID 651582).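 For inhibition: 0% = DMSO wells and 100% = triacsin C control wells.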 The note with it: H9c2 cells, Nile Red lipid (TAG) fluorescence, at 12.5 µM, cells loaded with 200 µM oleic acid; DAPI nuclei signal change (viability), lower = more cytotoxic: measured here: DAPI nuclei count viability; inhibition: stronger effect = higher value.
Usually inhibition stands for the drop in the measured response relative to a control, in per cent. In the case of `Cc1ccccc1Cn1c(C)c(C(=O)NCc2cccc(C(F)(F)F)c2)sc1=O`, the DAPI nuclei signal change (viability), lower = more cytotoxic was 2.91% and the inhibition was 13.2% (inactive).
The like results for `CC(=O)NC(c1cccc(F)c1)c1nc(-c2cccc(F)c2)cs1` (stereo not given) were, in that order, 2.1% and -15.8% (inactive).
The like results for `CN(C)S(=O)(=O)c1cccc(NC(=S)NCc2ccc3c(c2)OCO3)c1` were, in that order, 8.91% and -12.9% (inactive).
With `CCC1CCCCN1C(=S)NC(=O)c1ccco1` (stereo not given), the DAPI nuclei signal change (viability), lower = more cytotoxic is -3.85% and the inhibition is -2.4% (inactive).
For the compound `CCOC(=O)C1(C)CCCN(C(=O)c2ccc(N(C)C)cc2)C1` (stereo not given), the DAPI nuclei signal change (viability), lower = more cytotoxic amounted to 5.71% and the inhibition is -6.89% (inactive).
Consider `CC(C)(C)OC(=O)C[C@@H]1C/C=C\C[C@@H](CC(=O)NCCO)C(=O)N[C@H](Cc2c[nH]c3ccccc23)COC1=O`, for which the DAPI nuclei signal change (viability), lower = more cytotoxic turned out to be 3.2% and the inhibition is -15.4% (inactive).
`NC(=O)c1ccccc1N(Cc1ccccc1)S(=O)(=O)c1ccccc1`: the DAPI nuclei signal change (viability), lower = more cytotoxic worked out at -8.47% and the inhibition was 2.63% (inactive).
`COc1ccc(-c2ccc(CN3C(CC(C)C)C(=O)N(Cc4cn(CC5CCCCC5)nn4)CCS3(=O)=O)cc2)cn1` (stereo not given): the DAPI nuclei signal change (viability), lower = more cytotoxic is -15.9% and the inhibition is 31% (inactive).
As for `O=C1/C(=C/c2cccs2)CCc2ccccc21`, the DAPI nuclei signal change (viability), lower = more cytotoxic came out at 3.51% and the inhibition is -10.1% (inactive).
The like results for `O=C(CN1C(=O)NC2(CCCCCC2)C1=O)NCc1ccc(F)cc1` were, in that order, 0.843% and -2.12% (inactive).
On to `COc1ccc(CNC(=O)CNC(=O)c2sc3ccccc3c2Cl)cc1OC`, for which the DAPI nuclei signal change (viability), lower = more cytotoxic was -2.17% and the inhibition was 10.6% (inactive).
Turning to `O=C(COC(=O)c1ccccn1)NNC(=O)c1ccc(Br)cc1`, the DAPI nuclei signal change (viability), lower = more cytotoxic is 1.16% and the inhibition is 11.9% (inactive).
Consider `CC(=O)c1cccc(-c2ccc(CN3C(CC(C)C)C(=O)N(Cc4cn(CC5CCCCC5)nn4)CCS3(=O)=O)cc2)c1` (stereo not given), for which the DAPI nuclei signal change (viability), lower = more cytotoxic was -20.7% and the inhibition is 52.2% (active).
The like results for `O=C(CN1CCN(Cc2ccccc2)CC1)NC(c1ccccc1)c1ccccc1` were, in that order, 4.91% and -87.5% (inactive).
The matching figures for `O=C(O)c1ccc(NN=CC2=C(N3CCOCC3)/C(=C/c3ccccc3)CC2)cc1`: 1.8% and 2.29% (inactive).
Consider `CN(C)CCNC(=O)c1cccc(-c2cnc3c(NC=O)cc(-c4cccc(C(F)(F)F)c4)cn23)c1`, for which the DAPI nuclei signal change (viability), lower = more cytotoxic is -5.39% and the inhibition is 55.2% (active).
With `Cc1cc(NC(=O)CSc2nc3c(cc2C#N)CCCCC3)no1`, the DAPI nuclei signal change (viability), lower = more cytotoxic stood at 24% and the inhibition is 6.4% (inactive).
`O=C(Nc1ccccc1)Oc1cccc2cccnc12`: the DAPI nuclei signal change (viability), lower = more cytotoxic is -22.4% and the inhibition is 63.4% (active).
For `CN(CC(=O)Nc1c(Cl)cccc1Cl)C(=O)CC1OC(=O)c2ccccc21` (stereo not given), the DAPI nuclei signal change (viability), lower = more cytotoxic amounted to -7% and the inhibition was 2.91% (inactive).
The matching figures for `COc1ccc(Nc2cc(=O)oc3ccccc23)cc1`: -14.8% and 52.3% (active).
The like results for `Cc1ccccc1Nc1nnc(C)c(=O)[nH]1` were, in that order, 1.64% and -16.3% (inactive).
As to `CC(=O)c1sc(NC(=O)c2ccc(C)cc2)nc1C`, the DAPI nuclei signal change (viability), lower = more cytotoxic is -3.26% and the inhibition was -5.37% (inactive).
The like results for `CCc1nc2c(OCc3ccc(F)c(F)c3)cccn2c1N(C)C(=O)c1ccco1` were, in that order, -19.3% and 7.19% (inactive).
Turning to `Cc1ccccc1OCC(=O)Nc1ccc(N2CCN(C(=O)C(C)C)CC2)c(Cl)c1`, the DAPI nuclei signal change (viability), lower = more cytotoxic is -3.43% and the inhibition is 53.8% (active).
As for `CN(C)CC(O)COc1ccc(C(C)(C)c2ccc(OCC(O)CN(C)C)cc2)cc1` (stereo not given), the DAPI nuclei signal change (viability), lower = more cytotoxic was 20% and the inhibition is 50.5% (active).
The matching figures for `CCc1ccc(-n2c(=S)sc3c(=O)n(-c4ccccc4OC)c(=S)[nH]c32)cc1`: 8.9% and -2.37% (inactive).
The matching figures for `CC1(C(=O)NCc2ccc(F)c(F)c2)Cc2c(-c3ccc4c(c3)OCO4)ccnc2O1` (stereo not given): -30.3% and 36.2% (inactive).
The like results for `Cc1ccsc1/C=N/Nc1ccc(Cl)nn1` were, in that order, -14% and 5.97% (inactive).
Turning to `O=C(Nc1cccc(C(=O)O)c1)/C(=C\c1ccccc1)NC(=O)c1ccc(Br)o1`, the DAPI nuclei signal change (viability), lower = more cytotoxic stood at -3.36% and the inhibition is 6.66% (inactive).
The like results for `COc1ccc(CC(=O)Nc2ccc(-c3nnc(-c4ccc(C)cc4)o3)cc2)cc1` were, in that order, 2.81% and 59.2% (active).
Turning to `COc1cccc(-n2c(=S)sc3c(=O)n(-c4ccccc4OC)c(SCC4OCCO4)nc32)c1`, the DAPI nuclei signal change (viability), lower = more cytotoxic stood at -13.5% and the inhibition was 20.8% (inactive).
In the case of `CN(C)CCCN(C(=O)COc1ccccc1)c1nc2c(Cl)cccc2s1`, the DAPI nuclei signal change (viability), lower = more cytotoxic is -0.936% and the inhibition is 15.4% (inactive).
With `OCCCNc1nccc(-c2cc(Nc3cccc(Cl)c3)ncn2)n1`, the DAPI nuclei signal change (viability), lower = more cytotoxic was -53.6% and the inhibition is 91.3% (inactive).
With `OCc1ccc(OCCCOc2cccc3cccnc23)cc1`, the DAPI nuclei signal change (viability), lower = more cytotoxic stood at 12.3% and the inhibition was -32.6% (inactive).
With `Brc1ccc(CN2CC[C@H]3C=CCc4cccc(c43)C2)cc1`, the DAPI nuclei signal change (viability), lower = more cytotoxic came out at 12.5% and the inhibition is -54.7% (inactive).
Take `CSc1nc2ccc(NC(=O)c3c(F)cccc3F)cc2s1`: the DAPI nuclei signal change (viability), lower = more cytotoxic was determined as 1.73% and the inhibition is -11.3% (inactive).
The like results for `CCn1c2ccccc2c2cc(NC(=O)CNC)ccc21` were, in that order, -1.08% and 10.2% (inactive).
The like results for `COc1cc(Cn2c3ccc(NC(=O)CC(C)c4ccccc4)cc3c(=O)n2C)ccc1F` (stereo not given) were, in that order, 6.84% and 4.12% (inactive).
Consider `CC(C)C[C@H](CO)Nc1nc(N(C)c2cccc(Cl)c2)c2ncn(C(C)C)c2n1`, for which the DAPI nuclei signal change (viability), lower = more cytotoxic is -1.92% and the inhibition was -3.43% (inactive).
With `CS(=O)(=O)c1ccc(C(=O)NNC(=O)c2cccs2)cc1`, the DAPI nuclei signal change (viability), lower = more cytotoxic was -4.79% and the inhibition was -4.25% (inactive).
